Screening results: PubChem BioAssay, Sanford-Burnham Center for Chemical Genomics
An excerpt weighted towards active compounds, which were near 28% of everything screened.
CYP2C9 inhib: inhibitors of human CYP2C9 | 96,000 tested, 20% active | AID 777 | inhibition, % at 5 µM | CYP2C9 Supersomes, luciferin-H conversion, luminescence;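 active = blocking of liver enzyme CYP2C9 beyond about 50% at 5 µM, limit read from the data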
Target sequence (P11712 whole entry, looked up): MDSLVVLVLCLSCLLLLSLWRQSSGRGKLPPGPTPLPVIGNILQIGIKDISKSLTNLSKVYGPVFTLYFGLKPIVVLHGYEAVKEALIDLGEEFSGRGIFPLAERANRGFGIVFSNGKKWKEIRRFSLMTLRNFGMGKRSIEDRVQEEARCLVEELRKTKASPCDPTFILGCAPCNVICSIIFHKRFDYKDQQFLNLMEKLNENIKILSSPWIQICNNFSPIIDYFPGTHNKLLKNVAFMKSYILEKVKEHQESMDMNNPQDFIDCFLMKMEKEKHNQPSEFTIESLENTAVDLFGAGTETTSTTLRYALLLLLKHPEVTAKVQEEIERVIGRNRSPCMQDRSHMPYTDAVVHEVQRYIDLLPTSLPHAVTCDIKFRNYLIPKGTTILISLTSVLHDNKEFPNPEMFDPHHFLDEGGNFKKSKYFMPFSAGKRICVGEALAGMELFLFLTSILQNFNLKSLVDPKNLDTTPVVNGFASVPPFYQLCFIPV
CYP2C19 activ: cytochrome P450 2C19 (human) activation; P33261; recombinant CYP2C19, luciferin-H EGE luminescence; active compounds read high; 0 = fully inhibited enzyme, 1 = untreated enzyme; activation factor at 5 µM; 96,000 tested, under 10 active;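 active = activation factor of at least 2 at 5 µM in the primary screen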;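 also: 0 = wells with 2.5 mM tranylcypromine and 1 = vehicle-only wells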
CYP2C19 inhib: blocks human cytochrome P450 2C19. 96,000 tested, 21% active. inhibition, % at 5 µM. CYP2C19 Supersomes, luciferin-H EGE luminescence, 30 min. P33261;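 active = CYP2C19 inhibition above a set limit at 5 µM in the primary screen, cut at about 50% in these data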;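 also: plate controls were negative control wells for no effect and 2.5 mM tranylcypromine positive control for full effect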
PTK2B oligo ant: blocks oligomerization of human Pyk2 in cells. z-score (the deposit names both 25 µM and 10 µM). AID 1347419. Q293 cells, Pyk2 FERM NanoBiT luminescence; active compounds read low. 99,000 tested, 0.83% active;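 active = Z-score of -3 or lower, scaled per plate to the spread of control and sample wells; inactive = z-score above -3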;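 also: negative z-score means lost luminescence so less FERM oligomerization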
CYP2C9 act: activators of human CYP2C9; P11712; recombinant CYP2C9, luciferin-H conversion, luminescence; active compounds read high; factor 1 = untreated enzyme, 0 = blocked; activation factor at 5 µM; 96,000 tested, 1.4% active;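 active = activation factor of 2 or more for CYP2C9 at a 5 µM dose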;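 also: 0 = sulfaphenazole-blocked wells and 1 = vehicle-only wells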
Starred values were filed as active, the others as inactive; nt = not tested or not shown.

SMILES	CYP2C9 inhib	CYP2C19 activ	CYP2C19 inhib	PTK2B oligo ant	CYP2C9 act
N#CC1=C(N)S[C@@H](C(=O)c2ccc(F)cc2)[C@@H]1c1cccs1	nt	nt	nt	-0.54	nt
CC1=C(C(=O)OCCOC(C)C)C(c2cc3c(cc2Br)OCO3)CC(=O)N1 (stereo not drawn)	65*	0.2	80*	-0.52	0.3
CCOC(=O)C(C)n1cnc2c(nnn2-c2cccc(Cl)c2)c1=O (stereo not drawn)	-96	1.1	-7	nt	2*
O=C(N1CCOCC1)N1CCN(S(=O)(=O)c2ccccc2)C1	-10	0.8	15	-0.2	1.1
COc1ccc(CNC(=O)CN(CC2CCCO2)C(=O)CNS(=O)(=O)c2ccc(F)cc2)cc1 (stereo not drawn)	38	0.6	42	-0.17	0.6
CC1=Nn2c(nnc2-c2ccc(F)cc2)SC1	-4	0.9	6	-0.13	1
CC(=O)C(CC(=O)N1CCCc2ccccc21)C(=O)Nc1ccc(F)cc1 (stereo not drawn)	33	0.3	71*	-0.65	0.7
CNc1nc(Cl)nc(NC(C)(C)C)n1	-173	0.9	14	0.03	2.7*
CCOc1ccccc1C1NC(=O)NC(C)=C1C(=O)OC1CCCCC1 (stereo not drawn)	9	1	-3	-1.7	0.9
CCOC(=O)NC(Nc1cc(C)ccn1)(C(F)(F)F)C(F)(F)F	20	0.5	54*	0.29	0.8
O=C(CCn1nc(-c2ccccc2)c2ccccc2c1=O)NCC1CCCO1 (stereo not drawn)	54*	0.4	56*	0.13	0.5
CCCn1nc(NC(=O)c2cccs2)c2cc3cc(OC)ccc3nc21	56*	0.8	18	-2.4	0.4
CCn1nc(C(=O)N2CCc3ccccc3C2)c2ccccc2c1=O	69*	0.3	66*	-0.62	0.3
Cc1ccc(CN(c2ccc(C(=O)NCc3cccnc3)cc2)S(C)(=O)=O)cc1	94*	0.1	93*	-0.4	0.1
CSc1nc2nccc(-c3ccc(-c4ccccc4)cc3)n2n1	1	1.1	-8	-0.53	1
CCOC(=O)CCSc1nc(C)c2cc(C)ccc2n1	58*	0.2	78*	1.6	0.4
COc1ccc(C(=O)CSc2n[nH]c(-c3ccco3)n2)cc1	11	0.7	29	1.4	0.9
O=C(NCN1CCN(c2ccccc2F)CC1)c1cccnc1	2	0.7	34	0.89	1
CCOc1ccc2nc(-c3ccccc3)nc(SCC(=O)Nc3ncc(C)s3)c2c1	4	1	-3	-0.01	1
CCOc1ccccc1NC(=O)CSc1nnnn1Cc1ccccc1	7	0.6	40	-0.67	0.9
COc1cc2cc(CN(CCO)S(=O)(=O)c3ccccc3)c(=O)[nH]c2cc1OC	12	0.9	6	0.77	0.9
c1ccc(Cn2ncc3ccccc32)cc1	6	0.8	24	1.1	0.9
COC(=O)c1ccc2c(c1)SC1=C(CCCC1=O)N2	20	0.2	83*	0.08	0.8
NC(=O)C1(N2CCCCC2)CCN(Cc2nc3ccccc3c(=O)[nH]2)CC1	4	0.9	15	0.87	1
O=C(C1CN(S(=O)(=O)c2ccccc2)CCN1S(=O)(=O)c1ccccc1)N1CCCCCC1 (stereo not drawn)	-19	1.1	-9	0.49	1.2
SMILES	CYP2C9 inhib	CYP2C19 activ	CYP2C19 inhib	PTK2B oligo ant	CYP2C9 act
Cc1ccc(N(C(=O)Cn2nnc(-c3cccs3)n2)C(C(=O)NC2CCCC2)c2ccncc2)cc1 (stereo not drawn)	54*	0.5	46	-0.02	0.5
C=CCn1c(Cc2cccs2)nnc1SCC(=O)Nc1ccc(OC)c(OC)c1	9	0.8	16	0.63	0.9
CC1CCN(C(=O)C2Cc3ccccc3CN2S(=O)(=O)c2ccc(F)cc2)CC1 (stereo not drawn)	21	0.8	20	0.86	0.8
Cc1nn(-c2nc(-c3ccco3)cc(C(F)(F)F)n2)c(C)c1Br	52*	0.8	16	0.64	0.5
O=C(Nc1ccccc1Cl)N1CCN(c2ccc3nnc(-c4ccccc4)n3n2)CC1	89*	0.3	69*	nt	0.1
Cc1ccccc1C(=O)c1cccn1CC(=O)NCc1ccco1	5	0.9	10	1.1	0.9
O=C(COc1ccccc1)Nn1cnc2ccccc21	-1	1.1	-12	0.42	1
CCOc1ccc(S(=O)(=O)Nc2nc3ccccc3nc2N2CCN(C)CC2)cc1	56*	0.8	18	0.43	0.4
Cc1ccc(S(=O)(=O)N2CCCC(C(=O)N(Cc3cccs3)C3CC3)C2)cc1 (stereo not drawn)	-50	0	99*	-0.54	1.5
CC(C)CC(=O)Nc1cc(NC(=O)CC(C)C)cc(C(=O)NC(C)(C)C)c1	22	0.8	20	-0.69	0.8
COc1cnc(-c2ccccn2)nc1Sc1cccc(Cl)c1	30	0.9	13	-1.1	0.7
C=CCNC(=O)c1ccc(Sc2ccccc2)c([N+](=O)[O-])c1	70*	0.2	76*	-0.98	0.3
CCOC(=O)C1=C(C)NC(=O)NC1c1cc(Br)c(O)c(OC)c1 (stereo not drawn)	64*	0.6	40	-0.64	0.4
CCc1nnc(NC(=O)CSc2nnc3ncccn23)s1	35	0.3	68*	-0.46	0.6
O=C(O)c1nn(-c2ccccc2)ccc1=O	1	1	-2	-0.16	1
O=C(O)C1CCCCC1C(=O)Nc1ccccc1Cl (stereo not drawn)	46	0.4	64*	0.18	0.5
O=C(Cc1ccccc1[N+](=O)[O-])NCc1ccccc1Cl	-139	0.5	47	0.18	2.4*
Cc1cccc(C)c1N(CC(O)Cn1c2ccccc2c2ccccc21)S(C)(=O)=O (stereo not drawn)	72*	0.2	80*	-0.2	0.3
COc1ccc(CNCc2ccco2)cc1OCc1ccccc1	-5	0.4	65*	0.07	1.1
COc1cc(OC)cc(C(=O)Nc2cccc(C(C)=O)c2)c1	76*	0.3	71*	0.06	0.2
CCCCN(CC)S(=O)(=O)c1ccc(C(=O)Nc2nnc(-c3ccccc3Cl)o2)cc1	69*	0.9	11	-2.7	0.3
CC(C)(C)n1nnnc1C(c1cccnc1)N1CCN(c2ccccc2F)CC1 (stereo not drawn)	nt	nt	nt	0.2	nt
CC1CCN(C(=O)CSc2nnc(Cc3cc(=O)[nH]c(=O)[nH]3)n2-c2ccc(Cl)cc2)CC1	4	0.9	8	nt	1
CC(C)[C@H](NC(=O)c1ccco1)C(=O)OCC(=O)N1CCc2ccccc21	87*	0.6	41	0.11	0.1
CCOc1ccc(CNC(=O)CCn2c(=O)oc3ccccc32)cc1OC	8	0.7	27	0.99	0.9
SMILES	CYP2C9 inhib	CYP2C19 activ	CYP2C19 inhib	PTK2B oligo ant	CYP2C9 act
CCOc1ccc(C(C)=O)cc1CN1C(=O)NC2(CCCCC2C)C1=O (stereo not drawn)	15	0.7	34	-0.38	0.8
O=C(CSc1nccn1-c1ccccc1)NCc1ccc2c(c1)OCO2	98*	0	100*	0.23	0
COc1ccc(C)cc1NC(=O)CN(c1ccccc1)S(C)(=O)=O	51*	0.8	22	-1.8	0.5
Cc1ccc(CNC(=O)C(Cc2ccccc2)NS(=O)(=O)c2cccs2)cc1 (stereo not drawn)	2	0.4	61*	-0.28	1
Cc1nnc(SCc2ccc(Cl)cc2)n1CC1CCCO1 (stereo not drawn)	-2	0.6	36	0.61	1
CCCCN(C)CCCNC(=O)CS(=O)Cc1nc(-c2ccc(OC)c(OC)c2)oc1C (stereo not drawn)	-6	1.1	-6	0.54	1.1
